Records with an inconclusive call do not appear. Calls of active or inactive are those of the source.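 The calls were made as follows, unless noted: active = binding below the plate cutoff, the plate median minus 3 SD, with a reading above zero; inconclusive = below the plate cutoff but reading exactly zero; inactive = the rest.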

A short description of test [1]: rapamycin-like changes in RPL19A-GFP expression – cell-based, S. cerevisiae, multiplex flow cytometry, primary screen (AID 1862; in the data active = percent of DMSO control GFP below about 86%;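 also: lower values mimic rapamycin by blocking the RPL19A rise seen in DMSO cells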). The conditions noted are these: S. cerevisiae RPL19A-GFP strain, flow cytometry fluorescence, 3 h; at 10 µM; stronger effect = lower value.
The nature of test [2]: TOR pathway GLN3 branch reporter MEP2-GFP changes – S. cerevisiae, multiplex flow cytometry, primary screen (AID 1867;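 active = GFP response, as percent of the DMSO control, above the screen-wide mean plus 3 SD, about 139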;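 also: median GFP channel fluorescence of barcode-gated MEP2-GFP cells measured by flow cytometry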). The note with it: S. cerevisiae MEP2-GFP strain, 3 h, at 10 µM, stronger effect = higher value, 100% means same as DMSO wells.
The nature of test [3]: TOR pathway RTG branch CIT2 reporter changes – S. cerevisiae, GFP fusion, multiplex flow cytometry, primary screen (AID 1870;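 active = percent response above a set limit, the screen-wide mean plus 3 SD, cut at about 130% in these data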;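 also: barcoded CIT2-GFP strain pooled with four other GFP strains with rapamycin as positive control; median GFP fluorescence per well over plate mean of DMSO wells so 100% = DMSO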). The conditions noted are these: S. cerevisiae CIT2-GFP expression, 3 h, at 10 µM, stronger effect = higher value. (Flow cytometry measures light scatter and fluorescence of single cells or particles in a stream.)
The nature of test [4]: TOR pathway LAP4-GFP level changes – S. cerevisiae, multiplex flow cytometry, primary screen (AID 1873;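 active = GFP signal, as percent of the solvent control, above the screen mean plus 3 SD, about 149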). The conditions noted are these: S. cerevisiae LAP4-GFP expression, 3 h, at 10 µM, stronger effect = higher value.
Test [5] in a line: yeast AGP1-GFP level changes, GLN3 branch – cell-based, multiplex flow cytometry, S. cerevisiae, primary screen (AID 1887;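 active = GFP signal above the screen-wide mean plus 3 SD, that is over about 124.5% of the solvent control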;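 also: AGP1-GFP fusion strain of S. cerevisiae within a five-strain barcoded multiplex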). The conditions noted are these: 3 h, at 10 µM, stronger effect = higher value.
Test [6] can be described thus: reduced mouse 2C T cell binding to pMHC/ICAM-1 vesicles – MLPCN validation set, flow cytometry, LFA-1/ICAM-1 modulator project, pilot screen (AID 2523;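 active = response below a set limit, under 55% cells CD8-positive and vesicle-bound, and CD8 cells' 90th-percentile brightness under 279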;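 as to vesicle binding response: mean PE anti-B7-1 fluorescence of CD8+ cells relative to row control; 100% = QL9-loaded vesicles with DMSO vehicle in the same plate row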). The note with it: 2C mouse CD8+ T cells, at 7 µM, stronger effect = lower value; double positive events: measured here: CD8+/vesicle+ event percentage.
Test [7] deals with Integrin beta-1 (Homo sapiens) + Integrin alpha-4 (Homo sapiens) (UniProt P13612+P05556). The test is described as follows: alpha4beta1 integrin LIBS antibody binding reduction – U937 cells, HUTS-21 mAb, flow cytometry, validation set, VLA-4 allosteric modulator project, pilot screen (AID 2674;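 active = inhibition above 50%, about 3 SD of the validation set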;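 also: antibody binding induced by the VLA-4 ligand LDV present at three times its Kd; 0% = LDV ligand with antibody and no compound and 100% = antibody without LDV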). The note with it: HUTS-21 LIBS mAb binding, at 6.7 µM, stronger effect = higher value, binding induced by LDV ligand.

The nature of test [8]: calorie-restriction mimetic ROS inhibitors, yeast – validation compound set, pilot screen (AID 2706;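 active = superoxide response below 65% of plate, a cut near 3 SD across the whole screen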;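 also: yeast exposed to compound for one week at 30 degrees C before staining; 100% = mean of all compound wells on the same plate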). The note with it: S. cerevisiae aging, superoxide DHE fluorescence; at 10 µM; stronger effect = lower value.
The target in test [9] is Beta-adrenergic receptor kinase 1 (Homo sapiens) (UniProt P25098). The test can be described thus: GRK2 binders displacing RNA aptamer, biochemical, validation, human GRK2, bead flow cytometry (AID 488806;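 active = aptamer binding inhibition above 30%, about 3 SD of noise from non-fluorescent compounds; inactive = inhibition at or below 30%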). The conditions noted are these: bead-bound GRK2, FAM-aptamer displacement, at 10 µM, stronger effect = higher value.
For test [10], the target named is Beta-2 adrenergic receptor (Homo sapiens) (UniProt P07550). The test is described as follows: agonist-induced loss of surface beta2AR – cell-based, FAP fluorogen, flow cytometry, validation set, pilot screen (AID 504459;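 active = percent response above 42, roughly 3 SD of non-fluorescent test compounds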;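 also: agonist-driven loss of surface beta2AR via internalization measured by FAP dye flow cytometry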). The conditions noted are these: Am2.2-beta2AR cells, at 10 µM, stronger effect = higher value.
Test [11] has as its target AP-2 complex subunit beta (Homo sapiens) (UniProt P63010). The test is described as follows: beta-arrestin/AP2 interaction blockers – biochemical, validation set, GST-AP2 beads, flow cytometry, pilot screen (AID 504541;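 active = inhibition above 54%, about 3 SD of non-fluorescent compounds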;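 also: AP2 carries R879A mutation and is captured from E. coli lysate; bead-bound FITC arrestin peptide fluorescence measuring arrestin peptide binding to AP2; 0% = DMSO wells and 100% = excess unlabeled arrestin peptide control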). The conditions noted are these: FITC arrestin peptide, at 10 µM, stronger effect = higher value, AP2 beta2 appendage fragment, R879A mutant.
Test [12] in a line: cytosolic pH regulators acting via V-ATPase – S. cerevisiae, pHLuorin, HTS validation (AID 504600; in the data active = response above about 15%;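 also: plate controls were DMSO for no effect and reference compound for full effect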). The note with it: V-ATPase proton transport, at 10 µM, stronger effect = higher value.
Test [13] has as its system anti-desmoglein-3 scFv antibody binding to human DSG3. The test can be described thus: blockers of pathogenic pemphigus antibody–desmoglein-3 binding – biochemical, validation compound set, bead-based, flow cytometry, pilot screen (AID 588368).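 Also: signal is the median channel fluorescence of bead-bound GFP antibody.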 The note with it: Protein G beads, DSG3-Fc, scFv-GFP binding, at 10 µM, stronger effect = lower value.
Test [14] can be described thus: Nile Red efflux blockade in pump-expressing yeast – validation compound set, multiplex, phenotypic, pilot screen (AID 588506;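 active = efflux inhibition above 0.42, the validation set average plus 4 SD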;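 also: Nile Red retained in cells so higher fluorescence means more efflux inhibition; 0 = negative control wells and 1 = enniatin B 25 µM full block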). The conditions noted are these: S. cerevisiae pump-expressing triplex, Nile Red efflux flow cytometry; at 10 µM; stronger effect = higher value; the pumps come from Candida albicans.
In test [15] the target is ATP-binding cassette sub-family B member 6 (Homo sapiens) (UniProt Q9NP58). The test is described as follows: blockers of ABCB6-driven porphyrin uptake – K562-ABCB6 cells, flow cytometry, validation set, pilot screen (AID 588550;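 active = inhibition above the screen-wide mean plus 3 SD, about 51%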;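 also: 0% = DMSO wells and 100% = benzethonium chloride 70 µM positive control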). The note with it: K562-ABCB6 porphyrin accumulation, 1 h, at 10 µM, stronger effect = higher value.
The nature of test [16]: AML differentiation inducers, ER-HoxA9 marrow cells – cell-based, GFP/MAC1 double positive, flow cytometry, validation set, primary screen (AID 588685;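 active = differentiation response of at least 50%, scaled between solvent and reference control, from cells with both markers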;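 also: compound exposure lasts four days before antibody staining and flow analysis; 0% = DMSO wells and 100% = 5 µM fulvestrant positive control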). The conditions noted are these: stronger effect = higher value, normalized: vehicle 0, fulvestrant 100.

Sequence of Integrin beta-1 (Homo sapiens) + Integrin alpha-4 (Homo sapiens) (P05556 whole entry, looked up): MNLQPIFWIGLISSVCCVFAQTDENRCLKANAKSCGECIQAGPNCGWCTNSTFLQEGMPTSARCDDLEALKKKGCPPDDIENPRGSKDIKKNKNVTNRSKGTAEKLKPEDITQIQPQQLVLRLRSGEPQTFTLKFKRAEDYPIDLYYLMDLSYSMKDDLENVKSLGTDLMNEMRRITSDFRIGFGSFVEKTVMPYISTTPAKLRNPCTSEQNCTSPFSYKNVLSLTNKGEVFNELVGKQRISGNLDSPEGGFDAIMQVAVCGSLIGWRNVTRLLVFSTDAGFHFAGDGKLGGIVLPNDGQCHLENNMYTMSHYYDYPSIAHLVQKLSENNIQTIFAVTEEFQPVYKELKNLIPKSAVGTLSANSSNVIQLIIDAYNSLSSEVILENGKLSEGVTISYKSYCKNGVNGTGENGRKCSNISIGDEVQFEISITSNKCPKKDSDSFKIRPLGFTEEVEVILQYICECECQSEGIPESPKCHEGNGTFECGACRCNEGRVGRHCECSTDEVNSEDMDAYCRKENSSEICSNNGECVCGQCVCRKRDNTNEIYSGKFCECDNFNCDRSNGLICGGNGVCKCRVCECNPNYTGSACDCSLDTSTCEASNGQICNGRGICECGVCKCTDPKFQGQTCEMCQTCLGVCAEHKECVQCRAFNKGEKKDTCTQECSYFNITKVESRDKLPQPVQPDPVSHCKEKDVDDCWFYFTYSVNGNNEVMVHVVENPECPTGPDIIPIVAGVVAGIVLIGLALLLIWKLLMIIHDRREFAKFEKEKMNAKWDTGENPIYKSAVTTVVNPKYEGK
Sequence of Integrin beta-1 (Homo sapiens) + Integrin alpha-4 (Homo sapiens) (P13612 whole entry, looked up): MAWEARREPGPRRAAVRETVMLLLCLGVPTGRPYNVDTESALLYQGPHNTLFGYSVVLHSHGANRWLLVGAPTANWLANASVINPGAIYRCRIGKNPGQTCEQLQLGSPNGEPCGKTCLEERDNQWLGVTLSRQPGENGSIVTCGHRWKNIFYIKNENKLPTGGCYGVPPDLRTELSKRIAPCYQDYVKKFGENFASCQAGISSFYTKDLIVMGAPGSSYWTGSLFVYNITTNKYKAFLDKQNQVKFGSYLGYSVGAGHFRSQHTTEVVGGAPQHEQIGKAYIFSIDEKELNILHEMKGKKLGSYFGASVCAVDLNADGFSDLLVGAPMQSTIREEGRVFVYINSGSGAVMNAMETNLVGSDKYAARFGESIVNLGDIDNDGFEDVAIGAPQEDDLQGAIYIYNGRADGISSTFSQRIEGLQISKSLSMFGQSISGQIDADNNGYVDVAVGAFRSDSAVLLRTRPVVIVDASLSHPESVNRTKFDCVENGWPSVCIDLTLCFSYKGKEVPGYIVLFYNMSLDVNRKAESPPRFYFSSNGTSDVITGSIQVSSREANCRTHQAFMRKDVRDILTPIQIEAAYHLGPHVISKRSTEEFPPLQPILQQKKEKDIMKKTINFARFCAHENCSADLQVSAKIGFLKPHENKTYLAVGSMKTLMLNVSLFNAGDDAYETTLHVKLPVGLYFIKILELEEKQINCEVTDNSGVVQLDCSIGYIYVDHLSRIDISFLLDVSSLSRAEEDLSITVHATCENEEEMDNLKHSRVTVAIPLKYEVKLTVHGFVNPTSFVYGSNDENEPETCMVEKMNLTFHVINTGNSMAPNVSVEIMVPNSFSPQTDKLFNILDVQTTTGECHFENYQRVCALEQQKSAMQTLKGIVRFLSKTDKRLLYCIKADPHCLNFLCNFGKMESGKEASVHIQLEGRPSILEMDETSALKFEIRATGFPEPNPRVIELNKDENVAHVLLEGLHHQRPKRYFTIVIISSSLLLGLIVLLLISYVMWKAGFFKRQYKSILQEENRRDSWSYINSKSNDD
Sequence of Beta-2 adrenergic receptor (Homo sapiens) (P07550 whole entry, looked up): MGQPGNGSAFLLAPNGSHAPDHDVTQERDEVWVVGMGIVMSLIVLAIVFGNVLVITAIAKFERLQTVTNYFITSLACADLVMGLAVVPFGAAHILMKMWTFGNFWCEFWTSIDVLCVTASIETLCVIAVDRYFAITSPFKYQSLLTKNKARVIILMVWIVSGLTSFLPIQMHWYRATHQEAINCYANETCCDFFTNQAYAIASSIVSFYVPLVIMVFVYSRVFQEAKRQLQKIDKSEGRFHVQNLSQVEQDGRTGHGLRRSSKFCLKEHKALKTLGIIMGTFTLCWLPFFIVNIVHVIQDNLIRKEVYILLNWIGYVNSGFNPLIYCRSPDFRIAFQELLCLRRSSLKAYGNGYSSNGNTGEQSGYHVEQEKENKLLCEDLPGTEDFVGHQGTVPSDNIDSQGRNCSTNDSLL
Sequence of AP-2 complex subunit beta (Homo sapiens) (P63010 whole entry, looked up, the tested form may be a part, one chain of several): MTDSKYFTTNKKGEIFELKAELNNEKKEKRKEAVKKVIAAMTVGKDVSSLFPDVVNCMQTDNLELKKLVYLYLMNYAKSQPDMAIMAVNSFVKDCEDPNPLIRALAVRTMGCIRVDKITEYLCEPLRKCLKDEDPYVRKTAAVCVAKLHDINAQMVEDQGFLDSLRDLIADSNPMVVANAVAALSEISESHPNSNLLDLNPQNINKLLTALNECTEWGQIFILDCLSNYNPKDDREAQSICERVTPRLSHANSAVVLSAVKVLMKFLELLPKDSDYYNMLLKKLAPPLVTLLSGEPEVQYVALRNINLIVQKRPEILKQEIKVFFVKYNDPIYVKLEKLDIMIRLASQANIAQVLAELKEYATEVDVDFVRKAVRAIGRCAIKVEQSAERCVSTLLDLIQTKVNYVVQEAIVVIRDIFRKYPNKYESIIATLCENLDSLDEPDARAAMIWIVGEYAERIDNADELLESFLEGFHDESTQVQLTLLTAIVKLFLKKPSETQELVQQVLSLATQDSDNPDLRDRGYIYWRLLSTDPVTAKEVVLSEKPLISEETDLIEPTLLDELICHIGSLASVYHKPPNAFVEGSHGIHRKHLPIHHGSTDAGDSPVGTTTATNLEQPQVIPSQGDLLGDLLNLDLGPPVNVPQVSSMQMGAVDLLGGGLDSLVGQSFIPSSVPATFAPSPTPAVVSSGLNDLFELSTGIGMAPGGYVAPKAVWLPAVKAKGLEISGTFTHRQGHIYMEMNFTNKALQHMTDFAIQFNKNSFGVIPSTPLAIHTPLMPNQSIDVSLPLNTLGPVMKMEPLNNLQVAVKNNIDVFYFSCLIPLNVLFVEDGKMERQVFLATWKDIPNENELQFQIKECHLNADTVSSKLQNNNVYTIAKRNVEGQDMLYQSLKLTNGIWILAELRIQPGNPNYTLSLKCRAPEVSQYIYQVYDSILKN
Sequence of Beta-adrenergic receptor kinase 1 (Homo sapiens) (P25098 whole entry, looked up): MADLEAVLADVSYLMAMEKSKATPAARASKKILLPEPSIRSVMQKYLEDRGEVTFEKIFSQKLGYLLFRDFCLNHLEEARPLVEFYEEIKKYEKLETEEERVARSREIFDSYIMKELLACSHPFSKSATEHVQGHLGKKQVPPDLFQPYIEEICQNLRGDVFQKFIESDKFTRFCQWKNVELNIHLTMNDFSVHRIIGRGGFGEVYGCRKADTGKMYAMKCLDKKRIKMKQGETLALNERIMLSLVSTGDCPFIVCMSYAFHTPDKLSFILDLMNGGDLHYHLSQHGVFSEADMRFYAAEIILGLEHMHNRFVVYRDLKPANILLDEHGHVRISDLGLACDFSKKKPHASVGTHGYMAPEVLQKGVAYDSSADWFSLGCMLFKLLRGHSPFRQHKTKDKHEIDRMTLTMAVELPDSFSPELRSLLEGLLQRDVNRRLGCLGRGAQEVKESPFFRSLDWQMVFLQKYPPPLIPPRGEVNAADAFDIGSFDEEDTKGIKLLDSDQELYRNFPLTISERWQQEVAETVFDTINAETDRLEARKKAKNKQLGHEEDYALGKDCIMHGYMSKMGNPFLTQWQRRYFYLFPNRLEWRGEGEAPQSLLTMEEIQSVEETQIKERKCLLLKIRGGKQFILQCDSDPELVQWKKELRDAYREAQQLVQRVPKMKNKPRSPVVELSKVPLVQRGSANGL
Sequence of ATP-binding cassette sub-family B member 6 (Homo sapiens) (Q9NP58 whole entry, looked up): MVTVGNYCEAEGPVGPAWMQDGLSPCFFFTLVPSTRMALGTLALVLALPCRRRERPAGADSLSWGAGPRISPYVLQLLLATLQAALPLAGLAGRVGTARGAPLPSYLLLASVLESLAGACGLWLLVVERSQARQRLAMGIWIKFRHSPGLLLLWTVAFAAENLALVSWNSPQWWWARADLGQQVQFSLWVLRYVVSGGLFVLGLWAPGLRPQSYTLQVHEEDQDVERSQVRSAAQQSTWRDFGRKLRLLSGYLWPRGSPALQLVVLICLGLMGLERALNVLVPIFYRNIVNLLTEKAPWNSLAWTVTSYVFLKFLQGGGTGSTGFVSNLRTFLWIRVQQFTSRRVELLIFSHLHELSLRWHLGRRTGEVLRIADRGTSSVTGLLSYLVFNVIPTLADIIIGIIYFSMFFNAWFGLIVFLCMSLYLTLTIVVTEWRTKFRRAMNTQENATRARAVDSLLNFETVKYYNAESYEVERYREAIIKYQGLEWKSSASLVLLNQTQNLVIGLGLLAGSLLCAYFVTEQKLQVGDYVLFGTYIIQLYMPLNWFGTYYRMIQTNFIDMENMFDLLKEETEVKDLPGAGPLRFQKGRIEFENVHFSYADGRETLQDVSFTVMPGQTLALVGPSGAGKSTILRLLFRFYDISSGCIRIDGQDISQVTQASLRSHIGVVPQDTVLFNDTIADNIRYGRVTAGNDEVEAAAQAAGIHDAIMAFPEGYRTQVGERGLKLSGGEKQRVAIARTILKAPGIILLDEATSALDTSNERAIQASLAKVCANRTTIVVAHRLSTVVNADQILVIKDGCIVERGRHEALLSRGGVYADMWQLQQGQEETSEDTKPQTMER

Consider `CC1CCN(CCOCCOc2ccccc2Br)CC1`, for which the percent of DMSO control GFP in test [1] is 102% (inactive). Moreover, the GFP response vs DMSO in test [2] is 103% (inactive); in [4] it was 86.8% (inactive). Besides, in test [3], the percent response of DMSO control is 93.1% (inactive). In test [5], the GFP response, % of DMSO was 97.2% (inactive). Further, the double positive events in [6] was determined as 54.8%. Also, in test [6], the vesicle binding response was 167% (inactive). In addition, the inhibition – broadly, the drop in the measured response relative to a control, in per cent – was 8.88% (inactive) in [7], -6.16% (inactive) in test [11] and -4% (inactive) in test [15]. Further, the superoxide response (% of plate) in test [8] was 95.8% (inactive). Besides, the aptamer binding inhibition in test [9] was 0% (inactive). In addition, the response in test [10] was -4.72% (inactive); in test [12], -0.14% (inactive). In test [13], the binding (% of control) was 95.6% (inactive). For the same compound, the efflux inhibition (fraction of control) in [14] is -0.17 (inactive). Besides, in test [16], the differentiation response is 15.9% (inactive).

In the case of `N#CCC(N)=C(C#N)C#N`, in [1], the percent of DMSO control GFP is 91.5% (inactive). Further, the GFP response vs DMSO in [2] was 120% (inactive); in test [4] it was 82.5% (inactive). Moreover, the percent response of DMSO control in [3] is 111% (inactive). The GFP response, % of DMSO in [5] was 91.7% (inactive). The same compound came in with a double positive events in [6] of 60.1%. Moreover, the vesicle binding response in test [6] was 188% (inactive). Moreover, the inhibition is -4.21% (inactive) in test [7], -8.05% (inactive) in [11] and -45% (inactive) in [15]. Further, in test [8], the superoxide response (% of plate) is 108% (inactive). Moreover, the aptamer binding inhibition in test [9] was 9% (inactive). The response in [10] is -2.94% (inactive); in test [12] it was 1.3% (inactive). Further, in test [13], the binding (% of control) was 101% (inactive). The efflux inhibition (fraction of control) in test [14] is -0.02 (inactive). Further, the differentiation response in test [16] is -5.73% (inactive).

As to `O=C1CC[C@@H](CN(Cc2ccccc2)Cc2cn[nH]c2-c2cc3ccccc3o2)N1`, in [1], the percent of DMSO control GFP was 101% (inactive). In addition, the values for the GFP response vs DMSO in [2] and in [4] were 108% (inactive) and 110% (inactive), respectively. Besides, the percent response of DMSO control in test [3] was 99.6% (inactive). Also, the GFP response, % of DMSO in test [5] was 114% (inactive). The compound further showed a double positive events in test [6] of 63.1%. The vesicle binding response in test [6] was 198% (inactive). The inhibition in test [7] was -4.52% (inactive); in [11], 2.07% (inactive); in test [15] it was 1% (inactive). In addition, in test [8], the superoxide response (% of plate) is 93.3% (inactive). Moreover, in test [9], the aptamer binding inhibition is 5% (inactive). Also, the response in test [10] is 40.3% (inactive); in test [12] it was 3.87% (inactive). The binding (% of control) in test [13] is 101% (inactive). In test [14], the efflux inhibition (fraction of control) is 0.38 (inactive). For the same compound, the differentiation response in test [16] is -7.94% (inactive).

For `CC(C)(C)N(Cc1ccccc1)C(=O)c1ccc(Br)o1`, the percent of DMSO control GFP in test [1] is 103% (inactive). The results for the GFP response vs DMSO in test [2] and in test [4] were 102% (inactive) and 107% (inactive), respectively. The percent response of DMSO control in test [3] was 95.7% (inactive). Besides, the GFP response, % of DMSO in test [5] was 101% (inactive). Further, the double positive events in test [6] amounted to 63.4%. In addition, the vesicle binding response in test [6] was 147% (inactive). Further, the values for the inhibition in test [7], in test [11] and in test [15] were -7.08% (inactive), 4.28% (inactive) and 6% (inactive), respectively. The superoxide response (% of plate) in test [8] was 101% (inactive). Further, the aptamer binding inhibition in test [9] is 6% (inactive). In addition, the response is -22.8% (inactive) in [10] and -8.19% (inactive) in [12]. For the same compound, in [13], the binding (% of control) was 97.1% (inactive). For the same compound, in test [14], the efflux inhibition (fraction of control) was 0.04 (inactive). Also, the differentiation response in [16] is -11.9% (inactive).

The values above are taken from PubChem BioAssay.
